± gives the standard deviation.
Experiments:
Details in all cases: modulator concentration 10 µM
[1] = test system: RAW-Dual (murine macrophage reporter line); assay: NF-kB reporter (SEAP) activity fold change vs agonist alone; higher = enhanced NF-kB activity
How it was run: (§1)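 RAW-Dual murine macrophage reporter cells were plated at 50 000 per well in 384-well plates, pin-transferred compound to 10 μM final, and pre-incubated for 1 hour at 37 °C before a PRR agonist was added and the cells incubated overnight. NF-κB activity was read from supernatant SEAP with QUANTI-Blue at 620 nm absorbance, and IRF activity from Lucia luciferase with QUANTI-Luc by luminescence. Each signal was expressed as fold change by dividing by the mean agonist-only control on the same plate. Two replicate plates were averaged, with errors obtained by propagation.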

[2] = test system: RAW-Dual (murine macrophage reporter line); assay: IRF reporter (Lucia luciferase) activity fold change vs agonist alone; higher = enhanced IRF activity
How it was run: as §1

[3] = test system: RAW-Dual (murine macrophage reporter line); assay: viability score (confluency relative to resting cells, overnight) (fraction); higher = more viable, active = viable (0.7 or more)
How it was run: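 A compound met the cutoff when both of two confluency masks exceeded 70% of resting cells. Those masks were made with IncuCyte software from IncuCyte images of RAW-Dual macrophages treated overnight at 10 μM final. This is the basis of the viability score, which is confluency relative to resting cells.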

[4] = agonist: CpG ODN 1826 0.5 ug/mL

| Structure (SMILES) | NF-kB reporter [1, 4] | NF-kB reporter ([1]; agonist: LPS 0.1 ug/mL) | NF-kB reporter ([1]; agonist: MPLA […]) | IRF reporter ([2]; agonist: 3'3'-cGAMP 10 ug/mL) | IRF reporter ([2]; agonist: LPS 0.1 ug/mL) | IRF reporter ([2]; agonist: MPLA […]) | viability score [3] |
| --- | --- | --- | --- | --- | --- | --- | --- |
| c1ccc(CSc2nnc(-c3cccnc3)o2)nc1 | 0.986 ± 0.056 | 1.09 ± 0.084 | 1 ± 0.074 | 0.992 ± 0.036 | 0.95 ± 0.13 | 0.858 ± 0.33 | 1 (active) |
| C=CCNC(=O)CN(Cc1ccccc1)S(=O)(=O)c1ccc(OC)c(OC)c1 | 0.684 ± 0.4 | 0.886 ± 0.078 | 0.946 ± 0.089 | 0.916 ± 0.029 | 1.11 ± 0.14 | 1.13 ± 0.17 | 1.04 (active) |
| CCOC(=O)C1C(=O)NC(SCC(N)=O)=C(C#N)C1c1ccccc1OCC (stereo not given) | 0.936 ± 0.052 | 0.994 ± 0.063 | 0.926 ± 0.07 | 1 ± 0.072 | 1.25 ± 0.083 | 1.03 ± 0.098 | 1 (active) |
| CN1C(C(=O)Nc2ccccn2)=C(O)c2sc(Cl)cc2S1(=O)=O | 0.744 ± 0.047 | 0.896 ± 0.094 | 1.08 ± 0.11 | 0.955 ± 0.043 | 1.43 ± 0.22 | 1.72 ± 0.59 | 0.967 (active) |
| CCCCNc1ccc(C(=O)OCCN(C)C)cc1.Cl | 0.906 ± 0.12 | 0.983 ± 0.31 | 0.987 ± 0.055 | 0.824 ± 0.039 | 1.15 ± 0.34 | 1.09 ± 0.086 | 1.01 (active) |
| CC(C=CC1=C(C)CCCC1(C)C)=CC=CC(C)=CC(=O)O | 1.29 ± 0.11 | 0.943 ± 0.078 | 1.01 ± 0.1 | 0.568 ± 0.031 | 1.1 ± 0.14 | 0.904 ± 0.19 | 0.986 (active) |
| S=c1n(CN2CCOCC2)nc(-c2ccccc2Br)n1-c1ccccc1 | 1.08 ± 0.19 | 0.947 ± 0.099 | 0.951 ± 0.073 | 0.884 ± 0.031 | 1.21 ± 0.12 | 1.22 ± 0.17 | 1 (active) |
| COc1ccc(Cl)cc1S(=O)(=O)NCc1ccccn1 | 1.11 ± 0.07 | 0.901 ± 0.1 | 0.986 ± 0.026 | 1.01 ± 0.059 | 1.01 ± 0.1 | 0.936 ± 0.15 | 0.996 (active) |
| C=C(C)COc1ccc(-c2ncncc2-c2ccccc2)c(O)c1 | 1.08 ± 0.18 | 0.985 ± 0.088 | 0.963 ± 0.082 | 0.996 ± 0.029 | 1.14 ± 0.17 | 1.27 ± 0.13 | 1 (active) |
| CCOC(=O)[C@H](CCc1ccccc1)N[C@@H](C)C(=O)N1CCC[C@H]1C(=O)O.O=C(O)/C=C\C(=O)O | 1.05 ± 0.09 | 1.01 ± 0.11 | 1 ± 0.054 | 1.01 ± 0.085 | 0.916 ± 0.04 | 0.868 ± 0.2 | 1 (active) |
| N=C1NC(=O)C(=Cc2ccc(-c3ccc(F)cc3)o2)S1 | 0.507 ± 0.047 | 0.632 ± 0.042 | 0.964 ± 0.043 | 1.02 ± 0.17 | 0.989 ± 0.15 | 0.798 ± 0.13 | 1 (active) |
| CCOc1cccc2sc(N(CCCN(C)C)C(=O)c3ccc(Cl)s3)nc12.Cl | 0.938 ± 0.042 | 1.06 ± 0.19 | 0.898 ± 0.12 | 0.747 ± 0.093 | 0.989 ± 0.26 | 0.954 ± 0.38 | 0.917 (active) |
| Cc1ccc(C(=O)C(C)CN2CCCCC2)cc1.Cl (stereo not given) | 0.981 ± 0.13 | 1.05 ± 0.14 | 0.908 ± 0.052 | 0.895 ± 0.032 | 1.27 ± 0.41 | 1.43 ± 0.15 | 0.956 (active) |
| CCOC(=O)C1=C(CC)OC(N)=C(C#N)C1c1cccc(Oc2ccc(Cl)cc2)c1 (stereo not given) | 0.746 ± 0.058 | 0.662 ± 0.05 | 0.769 ± 0.073 | 0.281 ± 0.0095 | 1.13 ± 0.18 | 1.12 ± 0.2 | 0.972 (active) |
| CC(C)(C)c1ccc(C2=NC(=Cc3cccc4ccccc34)C(=O)O2)cc1 | 0.986 ± 0.078 | 1.05 ± 0.082 | 0.97 ± 0.034 | 0.857 ± 0.11 | 1.1 ± 0.11 | 1 ± 0.19 | 1 (active) |
| CCOCCOC(=O)C1=C(C)NC2=C(C(=O)CCC2)C1c1coc2ccc(C)cc2c1=O (stereo not given) | 0.973 ± 0.083 | 0.961 ± 0.12 | 0.993 ± 0.12 | 1.01 ± 0.029 | 1.41 ± 0.14 | 1.18 ± 0.11 | 1.01 (active) |
| COCCCNC(=O)CSc1ccc(Cl)cc1 | 1.07 ± 0.17 | 0.974 ± 0.11 | 0.952 ± 0.13 | 0.889 ± 0.063 | 1.12 ± 0.28 | 1.1 ± 0.13 | 1 (active) |
| CCOc1ccccc1OCCCCOc1cccc(C)c1 | 0.871 ± 0.064 | 0.936 ± 0.071 | 0.995 ± 0.028 | 0.996 ± 0.12 | 0.878 ± 0.13 | 0.96 ± 0.29 | 0.998 (active) |
| COC(=O)C1=CN(CC2CCCO2)C=C(C(=O)OC)C1c1cccc(F)c1 (stereo not given) | 0.948 ± 0.21 | 0.907 ± 0.084 | 1.05 ± 0.098 | 0.868 ± 0.026 | 1.21 ± 0.19 | 1.18 ± 0.16 | 0.954 (active) |
| Cc1[nH]c2ccccc2c1CCNCc1ccc(/C=C/C(=O)NO)cc1 | 0.22 ± 0.015 | 1.58 ± 0.1 | 2.77 ± 0.17 | 0.0565 ± 0.0025 | 0.355 ± 0.032 | 0.509 ± 0.06 | 0.055 (inactive) |
| Cc1[nH]nc(-c2ccc(OCc3ccccc3)c(C)c2O)c1-c1cnn(-c2ccccc2)c1 | 0.892 ± 0.073 | 1.1 ± 0.077 | 0.784 ± 0.049 | 0.95 ± 0.026 | 1.58 ± 0.19 | 1.11 ± 0.095 | 1.01 (active) |
| Cc1cccc(Cn2c(=O)c3nscc3n(Cc3ccc(F)c(F)c3)c2=O)c1 | 1.14 ± 0.099 | 1.09 ± 0.087 | 1.21 ± 0.11 | 0.997 ± 0.048 | 1.01 ± 0.093 | 0.899 ± 0.22 | 0.995 (active) |
| COC(=O)[C@H](c1ccccc1Cl)N1CCc2sccc2C1.O=S(=O)(O)O | 0.811 ± 0.21 | 0.993 ± 0.28 | 1.06 ± 0.12 | 1.11 ± 0.081 | 1.02 ± 0.29 | 0.955 ± 0.22 | 0.954 (active) |
| Cc1n[nH]c(C)c1S(=O)(=O)N1CCCN(C(=O)Cc2ccccc2Cl)CC1 | 1.03 ± 0.051 | 1.14 ± 0.11 | 1 ± 0.18 | 1.05 ± 0.053 | 1.21 ± 0.074 | 1.26 ± 0.11 | 0.979 (active) |
| Nc1nc(=O)[nH]cc1F | 0.84 ± 0.12 | 1.07 ± 0.085 | 1.08 ± 0.11 | 1.02 ± 0.049 | 1.23 ± 0.071 | 1.33 ± 0.11 | 1.01 (active) |

Reference: the supplement of paper PMC10646978
